# This is a sample that favours compounds with a hit; in the whole collection about 6.8% have one here.
# KB-3-1 tox: qHTS assay for MDR1-selective chemotherapeutics: Primary screen using the parental adenocarcinoma cell KB-3-1; KB-3-1 viability, CellTiter-Glo ATP luminescence, 72 h; Potency, µM (doses to about 46.1 µM), most hits filed as cytotoxic; 400,000 compounds, 1.4% hits; also: % is scaled to controls: 0 for no effect and ±100 for the full control effect; nearly all actives have a fitted effect of over 60% in size
#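 Multi-concentration cytotoxicity screen in KB-3-1 cells grown in DMEM lacking phenol red with 10% FBS. After 72 h at 37 °C with compound, ATP-dependent luminescence was recorded.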
# KB-V1 MDR tox: qHTS assay for MDR1-selective chemotherapeutics: Primary screen using the drug-selected MDR subline cells KB-V1; Potency, µM (series often up to 46.1 µM), actives largely listed as cytotoxic; KB-V1 MDR cells viability, CellTiter-Glo, 72 h; 400,000 compounds, 3.4% hits; also: % is scaled to controls: 0 for no effect and ±100 for the full control effect; nearly all actives have a fitted effect of over 60% in size
#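 Cells of the MDR subline KB-V1 are plated, dosed with compound at multiple concentrations, and incubated 72 h at 37 degrees C; CellTiter-Glo is then added and luminescence read after 10 min.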
# SW480 rereplic: A quantitative high throughput screen for small molecules that induce DNA re-replication in SW480 colon adenocarcinoma cells; SW480 DNA re-replication, Hoechst DNA content imaging, 48 h; Potency, µM (highest dose often 46.1 µM), inactives show at the top dose re-replication activation, actives largely listed as activators; 340,000 compounds, 1.8% hits; AID 624297, 2012; also: % of control where 0% means no effect; nearly all actives have a fitted effect of over 55% in size
#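 Image-based read-out: total Hoechst fluorescence of nuclei (405 nm excitation, 500-530 nm emission), with hits raising the fraction of high-intensity nuclei. SW480 colon cells incubated 48 hr with compounds at 37 C.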
# PINK1 expr mod: A Quantitative High throughput Screen to Identify Chemical Modulators of PINK1 Expression; Potency, µM (top dose mostly 76.6 µM), for inactives: at the top dose activation (PINK1 increase), actives largely listed as activators; AID 624263, 2012; PINK1 immunofluorescence, high-content cytometry, 24 h; 410,000 compounds, 0.2% hits; active = well fitted activation curve with a large enough effect; inconclusive = small, poorly fitted or top-dose-only effect; cell line not stated here; also: % of control where 0% means no effect; nearly all actives have a fitted effect of over 65% in size
#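 A stable cell line was treated with compounds at 5 concentrations for 24 hours, with CCCP as control. PINK1 levels and mitochondrial localization were measured by immunofluorescence with mitochondrial, cell and nuclear markers after fixation, read by laser-scanning cytometry.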
# MCF10A rereplic: A quantitative high throughput screen for small molecules that induce DNA re-replication in MCF 10a normal breast cells; Potency, µM (doses to about 46.1 µM), without a hit: at the highest dose activity, positive = re-replication, actives largely listed as activators; MCF 10A DNA re-replication, Hoechst nuclear intensity, 48 h; 350,000 compounds, 2.9% hits; also: % of control where 0% means no effect; nearly all actives have a fitted effect of over 50% in size
# PTAP TSG101 blk: qHTS Assay for Iinhibitors of HIV-1 Budding by Blocking the Interaction of PTAP/TSG101; Tumor susceptibility gene 101 protein (Homo sapiens), Q99816; Fluorescence polarization, FITC-PTAP peptide / Tsg101 binding; Potency, µM (series often up to 115 µM), for inactives: at the highest dose activity change, negative = inhibition, usual class: inhibitors; 340,000 tested, under 10 active; AID 493005, 2010; active = well fitted inhibition curve with a large enough effect in the main read-out, with a control signal flat, not every such curve was filed as active; inconclusive = small, poorly fitted or top-dose-only effect, or effect the other way, or a change in a side signal; inactive = no such curve, though single readings can be large or run the other way; also: % of control where 0% means no effect
# Target sequence (Q99816 whole entry, looked up): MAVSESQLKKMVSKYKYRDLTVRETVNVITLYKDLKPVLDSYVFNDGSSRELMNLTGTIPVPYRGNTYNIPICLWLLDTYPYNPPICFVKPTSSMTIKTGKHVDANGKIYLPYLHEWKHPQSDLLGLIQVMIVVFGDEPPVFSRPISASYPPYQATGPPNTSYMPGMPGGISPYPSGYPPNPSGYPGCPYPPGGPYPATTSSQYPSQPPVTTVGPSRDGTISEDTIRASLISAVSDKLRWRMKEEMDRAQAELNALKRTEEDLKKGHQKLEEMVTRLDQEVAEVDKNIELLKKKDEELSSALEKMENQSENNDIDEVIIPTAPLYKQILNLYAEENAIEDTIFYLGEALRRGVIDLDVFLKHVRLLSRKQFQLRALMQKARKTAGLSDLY
#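 Fluorescence polarization binding of Tsg101 binding domain (10 uM final) to FITC-labeled PTAP peptide (50 nM final) in HEPES pH 7.5 buffer with NaCl, Tween 20, EDTA, TCEP. Compounds added before peptide; binding 20 min at RT.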
# * marks the source's active call; other numbers are inactive results; i = inactive; ? = inconclusive; . = not tested or not shown; [ ] = dose if it differs, or a comment. Unless noted, calls follow the shape of the dose curve; as a rule, active = well fitted curve in the direction sought with a large enough effect; inconclusive = small, poorly fitted or top-dose-only effect, or another doubt; inactive = no such curve, though single readings can be large; an effect the other way counts as inactive or inconclusive. Potency is read from the fitted curve at half-maximal effect.
SMILES,KB-3-1 tox,KB-V1 MDR tox,SW480 rereplic,PINK1 expr mod,MCF10A rereplic,PTAP TSG101 blk
Cc1nc(N2CCN(Cc3ccccc3)CC2)nc2c1C(=O)CCC2,?,18µM*,0%,5%,?,-6%
Cc1cc(C)c(COc2ccc(/C=N/n3c(C)n[nH]c3=S)cc2)c(C)c1,i,i,-80%,5%,13µM*,-7%
Cc1cccc(-c2cc(C(=O)Nc3ccc4c(c3)OCCO4)c3ccccc3n2)c1,i,?,-2%,0%,12%,-3%
CCC(SC1=Nc2ccccc2C2=NC(CC(C)C)C(=O)N12)C(=O)Nc1ccc2c(c1)OCO2 (stereo not given),?,15µM*,-1%,-1%,1%,-8%
Cc1ccc(NC(=O)CN2C(=O)COc3ccc(S(=O)(=O)N4CCCCCC4)cc32)c(C)c1,.,.,.,1%,.,.
CCOC(=O)c1c(C=O)c(C)n(Cc2ccc(C)cc2)c1C,?,?,?,6%,?,-4%
COc1ccc(NC(=O)C23CCC(C)(C(=O)O2)C3(C)C)cc1 (stereo not given),i,i,5.2µM*,11%[38.3 µM],0.52µM*,0%
CC(=O)NC(Nc1nc2c(s1)CCCC2)(C(F)(F)F)C(F)(F)F,i,i,4.1µM*,0%,-3%,-9%
O=C(C1CC=CCC1)N1CCC(CO)(Cc2ccc(Cl)cc2)CC1 (stereo not given),?,12µM*,-13%,0%,1%,-7%
CCOc1ccc(-n2ccnc2SCC(=O)Nc2cc(C)on2)cc1,i,15µM*,3%,8%,-2%,0%
COc1ccc2nc(SCC(=O)Nc3ccc(S(=O)(=O)N4CCCC4)cc3)c(C#N)cc2c1,i,i,4%,13%[38.3 µM],-4%,6%
CCCCc1c(-c2ccc(OC)cc2)ncn1CCc1ccccc1OC,?,15µM*,.,?,.,.
Brc1ccc2ncnc(Nc3ccc(N4CCOCC4)cc3)c2c1,?,2.9µM*,?,-2%,?,-1%
CCOC(=O)NC(=O)CSc1nnnn1-c1ccc(C)cc1,i,i,-9%,0%,0%,-3%
Cc1nc(C(=O)Nc2ccccc2)sc1C1(C)CC(c2cccnc2)=NO1 (stereo not given),i,i,1%,1%,-1%,2%
O=C(CN(Cc1ccccc1)S(=O)(=O)c1cccc(C(F)(F)F)c1)NC1CCCCC1,i,3.7µM*,-367%,6%,3%,0%
CCn1c(-c2ccc(Cl)cc2)n[nH]c1=S,?,10µM*,17%,-1%[38.3 µM],1%,-7%
O=C1SC(SC(=Nc2ccccc2)Nc2ccccc2)C(=O)N1c1ccccc1 (stereo not given),?,i,8%,-3%,-7%,0%
CCCn1nc(NC(=O)C2CCCO2)c2cc3cccc(C)c3nc21 (stereo not given),i,i,2.1µM*,1%,?,-5%
C=CCc1c(C)nc(-c2ccccc2)nc1Nc1ccc(O)cc1,21µM*,13µM*,30%,3%,?,-11%
Cc1cccc(NC(=O)c2ccc(-n3cccn3)c([N+](=O)[O-])c2)c1,i,i,-2%[9.22 µM],3%,5%,0%
CC(C)c1ccc(NC(=O)CSc2nc(=O)n(Cc3ccccn3)c3c2CCC3)cc1,.,.,.,0%,.,.
CC1(C)Cc2c(cnn2-c2ccc(F)cc2)C(NC(=O)c2ccco2)C1 (stereo not given),.,.,-1%,4%,2%,0%
CCc1cc(Cn2nc(-c3ccccc3)cc2C(=O)NCCOC)on1,i,i,-43%,-1%,0%,1%
COc1ccc(C2C=C(c3ccccc3)Nc3nc(NC(=O)/C=C/c4ccc(F)cc4)nn32)cc1 (stereo not given),i,i,.,0%,.,.
SMILES,KB-3-1 tox,KB-V1 MDR tox,SW480 rereplic,PINK1 expr mod,MCF10A rereplic,PTAP TSG101 blk
O=C(CSCc1ccccc1)N1CCN(c2cccc(C(F)(F)F)c2)CC1,i,i,7%,0%,-1%,-5%
CCCCn1c(N)c(N(Cc2ccccc2OC)C(=O)c2ccc([N+](=O)[O-])s2)c(=O)[nH]c1=O,?,i,21µM*,-4%,?,0%
COc1cc(NC(=O)CCCl)cc(-n2cnnn2)c1,i,i,-15%,0%,-5%,-3%
O=C(N1CCN(c2ccc(F)cc2)CC1)C1(c2cccs2)CCOCC1,i,23µM*,11%,-1%,-21%,-2%
CCCCCCCCCCCCCCC(C(=O)OC)C(O)(CC(=O)OC)C(=O)OC (stereo not given),.,.,.,0%,.,.
Cc1noc(C)c1C(=O)N1CCC2(CCN(Cc3cc(C(F)(F)F)cc(C(F)(F)F)c3)CC2)CC1,.,.,.,0%,.,.
COc1ccc(CCNC(=O)COc2ccc(S(=O)(=O)NC3CCCCC3)cc2Cl)cc1,i,15µM*,25%,1%[38.3 µM],?,-7%
CCCCCCSc1cccc(-c2nc3cc(C)ccn3c2NCc2ccccc2)c1,?,?,-6%,?,?,-1%
O=S(=O)(c1ccc(Oc2ccc(S(=O)(=O)N3CCOCC3)cc2)cc1)N1CCOCC1,?,15µM*,-1%,1%,0%,-3%
Nc1ccccc1SCC1CSc2nc3ccccc3c(=O)n21 (stereo not given),i,i,-4%,0%,-7%,-2%
O=C1NC(Cc2ccc(O)cc2)c2nc3cc(F)c(F)cc3c(=O)n2-c2cc3ccccc3cc21 (stereo not given),?,i,.,-2%,.,.
COc1ccc(CCN2CCCC(CN(C)Cc3cc(OC)ccc3OC)C2)cc1 (stereo not given),i,i,-7%,2%,0.65µM*,0%
COc1ccc(NC(=O)/C(C#N)=C/c2ccc(C)o2)cc1,i,i,.,4%,.,.
Cc1ccc(N2/C(=N/c3nc(C)cc(C)n3)NC(=O)CC2C(=O)O)cc1 (stereo not given),i,i,14%,?,18µM*,-4%
CCCn1c(=O)[nH]c(=O)c2c1nc(-c1ccccc1OC(F)F)n2CCOC,i,18µM*,1%,-3%,6%,-1%
O=C(CCN1C(=O)/C(=C/c2ccccc2)SC1=S)N[C@@H](CO)Cc1ccccc1,?,i,?,1%,?,0%
COc1ccc(C2=CC(c3ccc(C)cc3)n3nnnc3N2)cc1 (stereo not given),i,?,-2%,27%[38.3 µM],7%,-13%
COc1ccc(NC(=O)N2CC[C@@]3(CCCN(C(=O)c4c(C)noc4C)C3)C2)cc1,.,.,.,0%,.,.

# Bioassay records deposited in PubChem by National Center for Advancing Translational Sciences (NCATS).
